Data: PubChem BioAssay AID540256 (National Center for Advancing Translational Sciences (NCATS), 2011)
Out of some 300,000 compounds screened, about 3,700 (1.2%) were called active. Roughly 20% stayed inconclusive and do not appear here. Shown is part of a subset that was picked to be rich in actives. Values without a mark were called inactive. Calls come from the whole dose curve; tested in HEK293 cells.

Test: qHTS for Inhibitors of binding or entry into cells for Lassa Virus; note: nearly all actives have a fitted effect of over 50% in size
Conditions: Lassa virus pseudotype entry inhibition, cell reporter; series mostly up to 37.9 µM; activity change, negative = inhibition: at the top concentration
% is set by controls: 0 for no effect and ±100 for the full control effect; potency is the fitted concentration of half-maximal effect.

Row | SMILES | activity change, negative = inhibition | Potency
1 | CC(C)NC(=O)c1ccc(Cl)cc1Cl | 12.8% [at 46.1 µM] | –
2 | Cc1ccc(NC(=O)c2ccc3[nH]c(C)cc(=O)c3c2)c(C)c1 | 11.7% [at 46.1 µM] | –
3 | COC(=O)c1ccccc1NC(=O)C(Cc1ccccc1)N1Cc2ccccc2C1=O (stereo not given) | -19.6% [at 46.1 µM] | –
4 | CCN1CCN(C(=O)c2ccccc2N(C)S(=O)(=O)c2ccc(C)cc2)CC1 | -16.6% | –
5 | CC(CC(=O)N1CCN(c2ccccc2)CC1)S(=O)(=O)c1ccc2c(c1)NC(=O)CS2 (stereo not given) | -3.54% [at 46.1 µM] | –
6 | CC(Nc1nc(N2CCCC2)nc2ccccc12)c1ccccc1 (stereo not given) | – | 12.6 µM (active)
7 | COc1cccc(-c2cc(C(=O)N/N=C/c3ccc(OC)c(COC(C)=O)c3)c3ccccc3n2)c1 | -3.26% | –
8 | CCCCCOC(=O)NCCOC(=O)Nc1ccc(C(=O)OCC)cc1 | – | 1.03 µM (active)
9 | O=C(O)c1ccc(NN=CC2=C(N3CCOCC3)/C(=C/c3ccccc3)CC2)cc1 | -15.5% | –
10 | O=C(COC(=O)c1ccc2c(c1)OCCO2)NCc1ccccc1Cl | -12.6% [at 46.1 µM] | –
11 | O=C(CSc1nnc(-c2ccncc2)o1)Nc1cccc(Cl)c1 | 9.43% | –
12 | CC(C)(C)OC(=O)N/N=C/c1cn(-c2ccccc2)nc1-c1cccnc1 | -13.6% [at 46.1 µM] | –
13 | COc1ccc(-c2cc(C(=O)N(C)Cc3ccccc3)c3ccccc3n2)cc1 | – | 10 µM (active)
14 | COc1ccc2oc(C(=O)N(CC(C)C)C3CCS(=O)(=O)C3)c(C)c2c1 (stereo not given) | -9.26% | –
15 | COc1ccccc1CNC(=O)C(=O)NCC(c1ccco1)S(=O)(=O)c1ccc(F)cc1 (stereo not given) | -17.7% [at 46.1 µM] | –
16 | COC(=O)c1ccc(C(=O)OC)c(NC(=S)N2CCN(c3cc(Cl)ccc3C)CC2)c1 | – | 4.47 µM (active)
17 | NC(=O)c1nsc(C(=O)N(CCCN2CCOCC2)C(C(=O)NC2CCCCC2)c2ccc(Cl)cc2)c1N (stereo not given) | -6.35% [at 46.1 µM] | –
18 | COc1ccc(Nc2nc(-c3ccccc3)cs2)cc1 | – | 20.6 µM (active)
19 | Cc1cccc(Cn2c(N3CCN(c4ccccc4)CC3)nc3c2c(=O)n(C)c(=O)n3C)c1 | – | 5.8 µM (active)
20 | O=C(NCc1cccnc1)c1cn(-c2ccccc2)nc1-c1cccs1 | 17.4% | –

Row | SMILES | activity change, negative = inhibition | Potency
21 | O=C(Nc1nc2ccccc2s1)c1ccc2c(c1)OCO2 | – | 2.51 µM (active)
22 | Cc1ccc(Nc2nc(CSc3nnc(-c4ccncc4)n3-c3ccccc3C)cs2)cc1 | – | 8.91 µM (active)
23 | COc1ccc(CN2CCN(C(=O)CCC(=O)Nc3nnc(C(C)C)s3)CC2)cc1F | 3.46% [at 46.1 µM] | –
24 | O=C1CCN(C(=S)NCCc2ccccc2)CC1 | 4.58% | –
25 | CC(=O)c1ccc(OC(NC(=O)Cc2ccccc2)C(Cl)(Cl)Cl)cc1 (stereo not given) | -2.01% | –
26 | O=C(CSc1nc2[nH]ncc2c(=O)n1-c1ccccc1)N1CCCc2ccccc21 | 13.2% | –
27 | COc1ccc(-c2cc(-c3ccccc3)nc3c2COc2ccc(Cl)cc2-3)cc1 | 1.5% [at 46.1 µM] | –
28 | CC1=NN(C(N)=S)C(=O)C1N=Nc1cc(Cl)ccc1Cl (stereo not given) | 13.6% [at 46.1 µM] | –
29 | Cc1ccc(C(=O)NCC(=O)OCC(=O)NC2CCCCCCC2)cc1 | -7.65% [at 46.1 µM] | –
30 | CC(C)c1cc(N=O)cc(C(C)C)c1O | 0.0792% | –
31 | COc1ccc2nc(/N=C(\N)NC(=O)Nc3ccccc3)nc(C)c2c1 | 5.9% | –
32 | O=C(CSc1nnnn1C1CCCC1)N1CCCCC1 | 8.28% [at 46.1 µM] | –
33 | CN(c1ccccc1)S(=O)(=O)c1cccc(NC(=O)Cc2ccc(Cl)cc2)c1 | – | 8.91 µM (active)
34 | CCC1(C)Cc2c(sc3nc4n(c(=O)c23)CCCS4)CO1 (stereo not given) | 3.11% | –
35 | CC1(C)C/C(=N/Nc2ccc([N+](=O)[O-])cc2[N+](=O)[O-])C(C)(C)O1 | -0.704% | –
36 | O=C(CCC(=O)c1cccs1)NCc1ccccc1 | 8.14% | –
37 | COc1ccc(C(=O)NCC(c2ccco2)N2CCc3ccccc32)cc1OC (stereo not given) | -25.8% | –
38 | CC1=CCC2C(=O)N(c3cccc(C(=O)NC(C)c4ccccc4)c3)C(=O)C2C1 (stereo not given) | -2.44% | –
39 | COC(=O)c1ccc(C(=O)OC)c(NC(=S)N2CCCCC2)c1 | 3.3% | –
40 | Cc1cc(C(=O)Cn2cnc3cc([N+](=O)[O-])ccc3c2=O)c(C)n1CC1CCCO1 (stereo not given) | 2.49% | –

Row | SMILES | activity change, negative = inhibition | Potency
41 | O=C(NC(=O)c1ccccc1)NC(=O)c1ccccc1 | 3.38% | –
42 | O=C(Nc1c(Br)cc2c(c1Br)Cc1cc([N+](=O)[O-])ccc1-2)C(Cl)Cl | -2.9% [at 46.1 µM] | –
43 | CN(CC(=O)Nc1ccccc1C(F)(F)F)C(=O)Cc1ccccc1F | 1.54% | –
44 | COc1ccc2c(c1)C(=O)Nc1cc(Cl)ccc1N2 | 24.4% | –
45 | COc1ccc(Cn2c(C(=O)O)c(CNCCc3cccs3)c3ccc(OC)cc32)cc1 | -13.2% [at 46.1 µM] | –
46 | Cc1ccc(-c2nnc(-c3ccc(NC(=O)c4cccs4)cc3)o2)cc1 | – | 7.3 µM (active)
47 | CCN(CC)CCN(C(=O)c1ccc(S(=O)(=O)N2CCOCC2)cc1)c1nc2cc3c(cc2s1)OCCO3 | 1.98% | –
48 | COc1ccc(N2CCN(C(=O)COC(=O)c3cccc(S(=O)(=O)Nc4ccccc4OC)c3)CC2)cc1 | -29.3% | –
49 | CC1CN/C(=C\C(=O)c2ccc(Br)cc2)C(=O)N1 (stereo not given) | – | 8.2 µM (active)
50 | CCC1(C)Cc2c(sc3nc(SC)[nH]c(=O)c23)CO1 (stereo not given) | 17.9% | –
51 | CC(=O)Nc1ccc(S(=O)(=O)NCC(=O)OCC(=O)c2ccc[nH]2)cc1 | -0.036% | –
52 | COc1ccc(OCC(=O)NNC(=O)C2CCC2)cc1 | -10.5% | –
53 | CC(C)(C)C(=O)COC(=O)c1cc(S(=O)(=O)N2CCCCC2)ccc1N1CCOCC1 | 4.41% | –
54 | CC(C)Cn1cnc2c1c(=O)n(CC(=O)NN)c(=O)n2Cc1ccccc1 | 8.73% | –
55 | O=C(CCNC(=O)c1ccc(Br)cc1)Nc1cccc(S(=O)(=O)N2CCCCC2)c1 | -10.2% | –
56 | Cc1ccc2c(c1)C1CN(C)CCC1N2S(=O)(=O)c1cccc(F)c1 (stereo not given) | 3.79% | –
57 | Cc1onc(-c2ccccc2Cl)c1C(=O)OCc1nnc(-c2ccccc2)o1 | 0.569% | –
58 | COc1ccccc1N1CCN(c2nc(C)cc(=O)[nH]2)CC1 | 3.38% [at 46.1 µM] | –
59 | CCOc1ccc(NS(=O)(=O)c2ccc(C(=O)NC3CCN(Cc4ccccc4)CC3)cc2)cc1 | -15.6% | –
60 | O=C(Cn1cnc2ccccc2c1=O)NNC(=O)c1ccccc1F | 19.1% | –
